# Results taken from ChEMBL document CHEMBL4513216, “Probing the Open Global Health Chemical Diversity Library for Multistage-Active Starting Points for Next-Generation Antimalarials” (ACS Infect Dis, 2020).
# About 2,700 (4%) of roughly 68,000 compounds showed an effect of 50% or more. What follows is part of a selection rich in strong results, with near analogues and random picks from the rest.
# System: Plasmodium berghei
# Test: Screen against P. berghei liver stage (PbLuc), transformed with Luciferase, at 2uM
# Assay type: functional, HepG2
# Conditions: tested at 2 uM
row,SMILES,INHIBITION [%]
1,Cc1nn(C)cc1C1=NS(=O)(=O)N(C)C(C(=O)Nc2ccc(Br)cc2)=C1,22.84
2,CN(Cc1c(F)cccc1Cl)C(=O)Cn1cnc(C#N)n1,-6.73
3,CNC(=O)NC(=O)CSC(C)c1ccccc1F (stereo not drawn),20.74
4,CC(C)(C)c1csc(CNC(=O)C2NCCc3[nH]cnc32)n1 (stereo not drawn),12.08
5,O=C(Cc1csc(-c2ccoc2)n1)NCCC(=O)N1CCCCC1,45.56
6,CC[C@@H](c1ccccc1)n1c(CCN)n[nH]c1=O,31.69
7,Cc1nn(C)c(C)c1C1CCCN1Cc1nc(C2CC2)no1 (stereo not drawn),-38.96
8,NS(=O)(=O)CCN1CCOC(c2ccsc2)C1 (stereo not drawn),-10.36
9,CC(=O)N(Cc1noc(C)n1)C1CCN(Cc2ncc(C(C)C)o2)C1 (stereo not drawn),8.06
10,COc1ccc(S(=O)(=O)Cc2cc(C)on2)cc1,21.24
11,CCCn1nc(C(=O)N2CCCC2c2noc(C)n2)ccc1=O (stereo not drawn),-17.18
12,CN(Cc1cccc(OC(F)(F)F)c1)C(=O)c1cnsn1,10.1
13,CN1CCC(NC(=O)Nc2cnn(-c3ccccc3Cl)c2)C1=O (stereo not drawn),15.75
14,COCc1cncc2c1CCN(Cc1cnn(C)c1)C2,53.98
15,O=C(O)C1(Oc2ccc3ccccc3c2)CCN(c2ccncc2)CC1,2.04
16,CC(=O)N1CCCC1c1nc(N(C)C)ncc1-c1ccccc1 (stereo not drawn),7.47
17,Cc1cn2c(n1)CCC(NC(=O)COCCOc1ccccc1)C2 (stereo not drawn),1.49
18,Cc1nc(C2CCCN(C(=O)c3ccc(Cl)cn3)C2)no1 (stereo not drawn),-29.54
19,Cn1ccnc1CN1CCN(Cc2ccc(C#N)cc2)CC1,-19.95
20,CS(=O)(=O)NCC(Cc1cccc(F)c1)N1CCNC1=O (stereo not drawn),22.27
21,COc1cccc(N2CCN(CC[C@H](O)c3ccccc3)CC2=O)c1,61.75
22,CSc1nsc(NC(=O)c2cc(C3CC3)nn2C)n1,-11.3
23,COc1ccc2cc(C(=O)N3CCCC3Cn3cc(C)cn3)[nH]c2c1 (stereo not drawn),53.98
24,COC1CCN(CCNC(=O)NCC(C)c2cccc(C)c2)CC1 (stereo not drawn),38.83
25,COCC(=O)N1CCN(C(C)C(=O)NC(C)C)CC1 (stereo not drawn),61.91
26,CCN1C[C@@H]2CN(C(=O)c3cccn3C)C[C@@H]2C1=O,17.05
27,COCC1CC2(CCN(c3cc(OC)ncn3)CC2)CN1C(C)C (stereo not drawn),-0.45

row,SMILES,INHIBITION [%]
1,Cc1cc(C)n(-c2nc(C(=O)NCCN3CCC(C)CC3)cs2)n1,-39.93
2,CNC(=O)c1sccc1S(=O)(=O)Nc1ccc(C)cc1,52.36
3,CNC(=O)Nc1cc(-c2ccccc2C)nn1CCO,-3.51
4,O=C(O)[C@@H]1CN(C(=O)CN2Cc3ccccc3C2)C[C@H]1c1ccncc1,27.42
5,CCN1CCOC(CNCc2cccc(OCc3ccccn3)c2)C1 (stereo not drawn),3.06
6,CCc1nc(-c2ccc(NC(=O)N3CCOCC3)cc2)no1,-52.23
7,Cc1cc(C[C@@H]2COC[C@@H]2NC(=O)CN2CCc3ccccc3C2)on1,54.49
8,COc1ccc(N2CCN(CC[C@H](O)c3ccccc3)CC2=O)cc1,17.28
9,CCn1nc(C)c(CCNC(=O)C2CCCN(C(=O)N(C)C)C2)c1C (stereo not drawn),-17.7
10,COc1cc(CNC(=O)Nc2nnc(C3CC3)s2)ccc1O,53.61
11,CCc1nc(C2CCCN(C(=O)c3ccc4[nH]nnc4c3)C2)no1 (stereo not drawn),38.72
12,CC(=O)N1CC2(CCNCC2)c2cc(Cl)ccc21,62.25
13,Cc1nc(C)n(CC2CCCCN2Cc2cn3ccccc3n2)n1 (stereo not drawn),-0.05
14,Cn1cc(CN2CCOC(c3nccnc3-c3cccc(F)c3)C2)cn1 (stereo not drawn),11.74
15,CN(CC(=O)Nc1ccccc1C(=O)NC1CC1)Cc1ccccc1Cl,19.66
16,CCc1nc2c(NCC3COc4cc(OC)ccc4C3)ncnc2o1 (stereo not drawn),23.17
17,Cc1cc(CN(C)C(=O)CN2CCCC2=O)no1,51.36
18,O=C([C@@H]1COC[C@H]2CN(c3ccncn3)C[C@H]21)N1CCCC1,25.58
19,CC(NC(=O)c1ccc(Cl)cc1)c1nnc(SCC(N)=O)n1C (stereo not drawn),14.46
20,C=C(C)CN(CC)Cc1nc(C)no1,-12.44
21,O=C(c1cccnc1-c1ccoc1)N1C[C@@H]2CC[C@H]1C2,-15.77
22,COc1ccc(C)cc1-n1cnnc1C1CC(=O)N(C)C1 (stereo not drawn),43.57
23,CN(Cc1c(F)cccc1Cl)C(=O)Nc1cnn(CC(N)=O)c1,11.07
24,CCS(=O)(=O)Nc1cnn(Cc2cccc(C)c2)c1,52.95
25,CC1CCN(c2ccc(=O)n(CC(=O)N(C)Cc3ccccc3)n2)CC1,-7.56
26,CCn1ccnc1CN1CCN(Cc2ccc(C#N)cc2)CC1,71.23
